Pf growth 96h = Primary qHTS for delayed death inhibitors of the malarial parasite plastid, 96 hour incubation | P. falciparum luciferase reporter growth, 96 h | actives 6.9% (n = 320,000) | Potency, µM (titrated, usually from 28.7 µM), without a hit: at the top dose activity change, negative = inhibition, most hits filed as inhibitors | AID 504834, 2011; further: potency means the concentration at half of the fitted maximal effect; on the % scale 0 is the no-effect control and ±100 the full control effect
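Readout is luminescence from an integrated firefly luciferase in P. falciparum. Red cells, 2% hematocrit and 0.05% parasitemia final, were cultured with compound through two parasite generations (96 hours) at 37 C, 5% CO2.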
NS1 inh = qHTS Assay for Inhibitors of Influenza NS1 Protein Function; AID 2326, 2010; Potency, µM (highest dose often 46.1 µM), for the others: at the highest dose activity, positive = more growth; actives 0.4% (n = 270,000); calls by dose curve; further: potency means the concentration at half of the fitted maximal effect; actives are rising curves; nearly all actives have a fitted effect of over 50% in size
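Read-out: OD600 growth recovery of NS1-expressing budding yeast. Cells grown overnight at 30C in -URA glucose medium, washed, resuspended and diluted 1:100 in 2% galactose assay medium, pH 6.0. Same strain lacking NS1 served as positive control.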
FBPA Giardia inh = qHTS Assay for Inhibitors of Fructose-1,6-bisphosphate Aldolase from Giardia Lamblia | A8B2U2 | purified Giardia FBPA | Potency, µM (highest dose often 59.6 µM), inactives show top-dose activity, negative = inhibition, most hits filed as inhibitors | actives 0.71% (n = 290,000); further: potency means the concentration at half of the fitted maximal effect; on the % scale 0 is the no-effect control and ±100 the full control effect; nearly all actives have a fitted effect of over 55% in size
Target sequence (A8B2U2 whole entry, looked up): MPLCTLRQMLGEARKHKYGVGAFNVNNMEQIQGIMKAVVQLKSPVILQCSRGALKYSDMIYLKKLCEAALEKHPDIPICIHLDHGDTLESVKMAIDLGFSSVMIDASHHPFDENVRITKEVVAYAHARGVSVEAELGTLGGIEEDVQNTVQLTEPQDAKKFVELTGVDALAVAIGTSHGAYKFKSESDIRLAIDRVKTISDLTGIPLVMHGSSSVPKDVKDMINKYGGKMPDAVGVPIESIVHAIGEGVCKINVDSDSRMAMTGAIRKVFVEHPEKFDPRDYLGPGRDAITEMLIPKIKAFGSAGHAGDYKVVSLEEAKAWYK
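40 nM FBPA preincubated 10 min at RT with compound (up to 57.5 uM final), then substrate plus GAPDH/TPI/NAD/arsenate coupling and diaphorase/resazurin added. Fluorescence read after 20 min at RT, 525/598 nm.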
Shiga toxin inh = A qHTS for Small Molecule Inhibitors of Shiga Toxin; Vero cells, Shiga toxin protein synthesis inhibition reporter; AID 2315, 2010; actives 9.2% (n = 290,000); inhibition, % at 38.7 µM; in the data active means inhibition mostly above about 28%, no sharp cut-off; inactive means mostly below about 43%; further: 0% is about no effect
CHX counter = Cycloheximide Counterscreen for Small Molecule Inhibitors of Shiga Toxin; max response, %; actives 12% (n = 300,000); cell reporter, cycloheximide protein synthesis inhibition counterscreen; in the data active means max response mostly above about 13%, no sharp cut-off; inactive means mostly below about 14%; further: read at 38.3 µM for the half of the compounds with a filed dose; 0% is about no effect
Pf growth 48h = Primary qHTS for delayed death inhibitors of the malarial parasite plastid, 48 hour incubation | P. falciparum luciferase growth in erythrocytes, 48 h | Potency, µM (highest dose often 28.7 µM), inactives show top-dose activity change, negative = inhibition, most hits filed as inhibitors | actives 5.9% (n = 310,000); further: potency means the concentration at half of the fitted maximal effect; on the % scale 0 is the no-effect control and ±100 the full control effect
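Parasite viability was followed by luminescence of a genomically integrated firefly luciferase. Cultures held 0.1% parasitemia at 2% hematocrit (final), incubated under 5% CO2 at 37 C.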
The depositor's hits bear a star; u = inconclusive; x = no result given; [ ] = remark or other dose. A selection: hits, their analogues and other compounds. The true share with any hit is near 21%. Unless noted, the call rests on the fitted dose curve; in most records, active means well fitted curve in the direction sought with a large enough effect; inconclusive means small, poorly fitted or top-dose-only effect, or another doubt; inactive means no such curve, though single readings can be large; an effect the other way counts as inactive or inconclusive.

SMILES	Pf growth 96h	NS1 inh	FBPA Giardia inh	Shiga toxin inh	CHX counter	Pf growth 48h
CCCN(CC(=O)Nc1ccccc1C)C(=O)c1oc2ccc(OCC)cc2c1C	7.38µM*	x	x	x	x	2.94µM*
CC(NC(=O)Nc1ccc(F)cc1)c1ccc2c(c1)OCO2 (configuration not stated)	15.3%	-1.4%	1.4%	-2.2	15.2	0.1%
Cc1nn(C(=O)c2cccc([N+](=O)[O-])c2C)c(C)c1S(=O)(=O)N1CCCCCC1	x	x	x	-11.1	-8.1	x
O=C1C=C(NC2CCCCC2)CCC1	13.1µM*	x	x	x	x	13.1µM*
CCOc1cc(C(=S)N2CCOCC2)ccc1OC	x	0.3%	2.9%	-12.7	-2.2	13.0%
NC(=O)c1ccnc2c(O)cccc12	11.7µM*	x	x	x	x	u
O=C(NC1CCCCC1)c1cc(-c2ccc(O)cc2)on1	38.1%	2.8%	2.0%	70.8*	33.3*	36.1%
CC[C@H](C)[C@H](NC(=O)[C@H](CC(=O)O)NC(=O)[C@H](CC(C)C)NC(=O)[C@H](NC(C)=O)C(c1ccccc1)c1ccccc1)C(=O)N[C@H](C(=O)N[C@@H](Cc1c[nH]c2ccccc12)C(=O)O)[C@@H](C)CC	x	x	0.7%	-17.8	-0.7	x
O=C(Nc1cc(Cl)ccc1-n1cncn1)c1ccc([N+](=O)[O-])s1	u	-105.1%	x	-22.7	18.8*	u
Cc1cccc(C(=O)Oc2ccc3ccc(O)cc3c2)c1	u	-1.1%	-2.6%	x	24.8*	-21.9%
COC(=O)NN=C1CCC(c2ccccc2)CC1 (configuration not stated)	u	0.8%	x	30.5*	24.7	10.1%
Cc1cnc(CNc2ncnc3ccc(-c4ccoc4)cc23)cn1	x	x	-10.6%	x	x	x
CC(=O)Nc1nc2c(C)cc(NC(=O)C3CCCCC3)cc2s1	1.6%	-2.0%	x	73.9*	32.0*	98.9%
Cc1cc(C(=O)CN2C(=O)NC3(CCCc4ccccc43)C2=O)c(C)n1Cc1ccccc1 (configuration not stated)	1.17µM*	14.5%	0.9%	20.2	25.3*	x
CCOC(=O)c1ccc(NC(=O)NCc2ccccc2)cc1	u	-3.5%	1.2%	2.4	11.9	-17.4%
COc1ccc(NC(=O)Cc2ccc(Cl)cc2)cc1S(=O)(=O)N1CCCCC1	10.4µM*	x	x	x	x	u
CCOc1ccccc1NC(=O)Nc1ccncc1	14.8%	0.6%	2.6%	14.0	4.8	3.29µM*
Cc1ccc(C(=O)OCC(=O)Nc2ccc(N3CCOCC3)cc2)cc1	19.6%	x	x	x	x	-15.8%
CC(C)(C)c1ccc(C(=O)/C(C#N)=C/c2cccs2)cc1	-21.0%	0.0%	-0.1%	73.2*	33.4*	4.2%
Cc1nc([N+](=O)[O-])c(Sc2nc3ccccc3[nH]2)n1Cc1ccccc1	4.15µM*	-2.8%	-4.5%	-12.1	-4.4	u
COc1ccc2cc3cc(C(=O)Nc4ccccc4N4CCN(C)CC4)oc3nc2c1	u	-44.3%	1.1%	-21.0	-2.5	u
CCCCOC(=O)Nc1cc(C(=O)OC)ccc1C(=O)OC	u	-13.0%	-8.0%	-2.0	-2.3	10.4µM*
O=C(COc1ccc(Br)cc1Cl)NC1CCN(Cc2ccccc2)CC1	11.7µM*	-21.1%	x	-5.3	-2.7	u
COc1cccc(NC(=O)CC(C)=O)c1	-5.0%	22.6%	6.9%	-3.1	7.2	6.8%
Cc1cccn2c(=O)c(/C=C(\C#N)C(N)=O)c(N3CCN(Cc4ccc5c(c4)OCO5)CC3)nc12	10.4µM*	-1.1%	-3.4%	-12.9	-4.3	9.28µM*
SMILES	Pf growth 96h	NS1 inh	FBPA Giardia inh	Shiga toxin inh	CHX counter	Pf growth 48h
COc1cc(N2Cc3ccccc3C2)ccc1C=O	-0.7%	16.6%	-8.5%	11.2	7.5	-75.4%
COc1nc(Nc2ccc(C(C)C)cc2)nc(OC)n1	-10.2%	-11.5%	-3.7%	47.7*	41.0*	1.17µM*
COc1ccc(C(=O)O)c(O)c1OC	x	x	-27.4%	x	x	x
CC(C)NC(=O)Nc1n[nH]c(Nc2ccc(Cl)cc2)n1	u	-0.7%	0.2%	12.5	13.0	2.9%
CCC(C)C(NC(=O)c1ccccc1NC(=O)c1ccco1)C(=O)NNC(=O)c1ccncc1 (configuration not stated)	u	3.4%	2.2%	21.8	-3.0	10.4µM*
CN(C)c1nc2c(c(=O)[nH]c(=O)n2C)n1CCCc1ccccc1	37.1%	-12.2%	-2.3%	18.0	-10.3	-15.6%
NC(=O)c1ccc[n+](CC(=O)c2ccc(Br)cc2)c1	4.7%	x	0.2%	13.1	6.6	-3.3%
CCOc1ccc(CNC(=O)Nc2ccccc2)cc1	27.2%	-5.7%	6.5%	48.5*	22.1*	11.2%[0.00184 µM]
CCSc1nnc(-c2ccccc2NC(=O)CC)c(=O)[nH]1	4.65µM*	1.8%	-2.2%	-10.3	-4.4	-18.1%
CCC1C(C#N)=C(SCC(N)=O)NC2=C1C(=O)CC(C)(C)C2 (configuration not stated)	-2.1%	-1.5%	0.2%	-10.2	-1.2	8.3%
CCOC(=O)CCc1c(C)c2ccc(OC3CCCCC3=O)cc2oc1=O (configuration not stated)	-22.0%	-1.4%	2.1%	27.2	21.1*	u
CCN(CC(=O)NC1CCCC1)S(=O)(=O)c1ccc(Br)cc1	30.9%	1.5%	x	-16.4	5.4	-18.0%
C=CC[C@@H]1C=C[C@H](ON=C(C)C)[C@H](CO)O1	x	x	-0.5%[12.9 µM]	x	x	x
O=C(N/N=C1\CCS(=O)(=O)c2ccc(F)cc21)c1ccc(O)cc1	u	2.1%	7.3%	18.2	23.1	41.4%
CCCC1S/C(=N/N=C/c2ccc(C)cc2)N(Cc2ccc(OC)cc2)C1=O (configuration not stated)	10.4µM*	-4.4%	-5.9%	5.5	7.0	4.15µM*
Cc1ccc(OC(C)C(=O)N2CCCc3ccccc32)cc1 (configuration not stated)	u	-7.7%	0.5%	-3.9	-3.5	x
Cc1cnc(NC(=O)c2ccc3ncsc3c2)s1	-66.0%	x	x	x	x	110.6%
O=C(Nc1ccc(Cl)cc1)N1CCc2ccccc2C1	-8.0%	-2.5%	5.8%	-12.9	-1.9	u
CC[n+]1c(C)cc2c(sc3ccccc32)c1C	u	x	-14.0%	2.5	1.2	u
CC(=O)N(Cc1cccnc1)c1cccc(-c2nc3ccccc3s2)c1	23.7%	-1.0%	6.6%	63.4	-2.2	u
CCCCCCCCCCCCCCCC[n+]1ccc(C(N)=O)cc1	10.8%	-6.1%	6.4%	-17.7	-1.9	u
COC(=O)N1C(=O)[C@](c2ccccc2)(C2CCCC2)N1C(=O)OC	-8.3%	-4.1%	10.7%	14.0	19.1*	17.5%
